Data as given in PubChem BioAssay AID485350 (ICCB-Longwood Screening Facility, Harvard Medical School, 2010).
Values joined by “and” are separate entries in the source; they are usually repeats but may differ in a detail not shown here. Equal values may be shown once. About 95 (0.1%) of roughly 84,000 compounds were called active. This excerpt belongs to a sample that is enriched for actives. Values without a mark were called inactive. No stated cut-off is given here; in the data, active means inhibition above about 25% (passing the limit was not always enough); inactive means the rest.

tested on: BasE (2,3-dihydroxybenzoate-AMP ligase), Acinetobacter baumannii ATCC 17978; assay: inhibitors of A. baumannii BasE – biochemical, Acinetobacter baumannii ATCC 17978, fluorescence polarization, primary screen (AID 485350); conditions: purified BasE, fluorescence polarization binding displacement; stronger effect = higher value; concentration not given here;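 further: 0% = negative plate control signal and 100% = positive plate control signal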

| SMILES | inhibition |
| --- | --- |
| CCc1c(C)c(C#N)c2nc3ccccc3n2c1N1CCN(Cc2cc(Cl)ccc2OC)CC1 | 0.68% |
| Cc1oc(-c2cccc(Cl)c2)nc1CN1CCCC(C(=O)N2CCN(c3cccc(Cl)c3)CC2)C1 (stereo not drawn) | -0.15% |
| NNC(=O)c1ccc(COc2ccccc2)o1 | -1.29% |
| Cc1nn(CCC#N)c2nc(-c3ccc(F)cc3)cc(C(=O)O)c12 | 0.45% |
| O=C(CCC1CC(=O)OC1c1ccccc1)Nc1nccs1 (stereo not drawn) | 0.54% |
| OCC1OC(Oc2ccc3cc(Br)ccc3c2)C(O)C(O)C1O (stereo not drawn) | -1.6% |
| CCN=c1sc(C(=O)Nc2ccccc2)c(C)n1CC | -0.02% |
| O=C(Nc1ccncc1)OCCc1ccccn1 | 4.83% |
| O=S(=O)(NCc1ccc2c(c1)OCO2)c1cccc2nsnc12 | 0.67% |
| Cc1cc(C(=O)OCc2cc(=O)oc3cc4c(cc23)CCC4)c(C)o1 | -0.6% |
| COc1ccc(S(=O)(=O)N(C)CC(=O)N2CCCC2)cc1 | -1.85% |
| S=c1[nH]nc(-c2ccncc2)n1/N=C/c1cccnc1 | -0.5% and 1.06% |
| CCOCCCNc1nc2ccccc2nc1NS(=O)(=O)c1cccc2nsnc12 | 0.69% |
| COC(=O)c1ccc(/C=N/O)cc1 | 1.3% |
| COc1ccc(-n2cc3c(c(C#N)c2=N)CC(C)(C)CC3=O)c(OC)c1 | -12.9% |
| CCOc1cc(C(=O)CCC(=O)O)ccc1O | 0.21% |
| Cc1c(CCC(C)C)c(NCCN2CCOCC2)n2c(nc3ccccc32)c1C#N | 2.4% |
| CN(C(=S)NCc1ccccc1)C1CCCCC1 | 1.12% |
| CCOC(=O)c1c(-c2ccco2)csc1NC(=O)COC(=O)Cn1[nH]c(=O)c2ccccc2c1=O | 3.28% |
| Cc1cc(N2CCN(C)CC2)nc2ccc(NC(=O)NC3CCCC3)cc12 | -2.82% |
| COc1ccccc1OCCCn1cc(/C=C2/C(=N)N3C=CSC3=NC2=O)c2ccccc21 | 2.49% |
| C(=C\c1ccccc1)/CNCCCN1CCOCC1 | 0.89% |

| SMILES | inhibition |
| --- | --- |
| O=C1Cc2ccccc2C(=O)N1Cc1ccccn1 | 4.89% |
| Cc1cc(/C=N/N2C(=O)c3ccccc3C2=O)cc(C)c1O | 0.22% |
| Cc1nc2c(cnn2C(C)C)c(C)c1CCC(=O)OC(C)C(=O)Nc1ccc(C(N)=O)cc1 (stereo not drawn) | -3.6% |
| CC1CN(C(=O)COC(=O)c2cccc3ccccc23)CC(C)O1 (stereo not drawn) | 1.48% |
| O=C(O)c1cccnc1SCc1cc(=O)n2cc(Br)ccc2n1 | 1.25% |
| CN(C)CCN=c1cc(-c2ccccc2)oc2ccc(Cl)cc12 | -2.16% |
| CC(C)CN(CC(C)C)C(=O)C1CCN(S(=O)(=O)c2cccc3nsnc23)CC1 | -0.22% |
| C=CCn1c(CCSCc2ccc(OC)cc2)n[nH]c1=S | -0.73% |
| N#CCSc1[nH]c(=O)c(-c2nc(-c3ccccc3)cs2)cc1C#N | 1.84% |
| c1ccc(-n2nnnc2Sc2nnc3n2CCCCC3)cc1 | -0.02% |
| Nn1c(SCC2CCCCO2)nnc1-c1ccncc1 (stereo not drawn) | 1.26% |
| COc1cccc(-c2noc(COC(=O)c3ccccc3-c3ccccc3C#N)n2)c1 | 1.11% |
| COC(=O)C(NC(=O)c1ccc(Cl)cc1)C(F)(F)F (stereo not drawn) | 7.11% |
| Cc1csc(NC(=O)C2CCC(CNS(=O)(=O)c3cccc4nsnc34)CC2)n1 (stereo not drawn) | 28.5% (active) |
| CC(C)[C@H](NC(=O)C1CCCCC1)c1nc2ccccc2[nH]1 | -0.24% |
| CCN(Cc1ccccc1)C(=O)c1cccc(N2C(=O)CCC2=O)c1 | 1.51% |
| COCCn1c(C)cc(C(=O)CSc2nc(C)c(C)n2C2CCCCC2)c1C | -0.27% |
| Cc1ccsc1C(=O)OCc1nc2sc3c(c2c(=O)[nH]1)CCCC3 | -0.18% |
| CCOCCCn1c(CC(N)=O)n[nH]c1=S | 0.4% |
| Cc1cc(C)n(-c2ccc(C(=O)OCC(=O)C(C)(C)C)cc2)n1 | -0.47% |
| O=c1c(OCCc2ccccc2)c(-c2ccco2)oc2ccccc12 | 5.62% |
